The list is not random: actives were taken first. Their share in the collection is about 3%.
SNCA viab count = GF-AFC viability counterscreen for inhibitors of alpha-synuclein gene (SNCA) expression; 150,000 tested, 0.12% active; HEK-293-SNCA-luc viability, GF-AFC fluorescence, 24 h; Potency, µM (series often up to 57.1 µM), for the others: top-dose activity change, negative = cytotoxicity, usual class: cytotoxic;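 further: potency means the concentration at half of the fitted maximal effect; 0% = DMSO-treated cells and -100% = medium-only wells without cells; nearly all actives have a fitted effect of over 30% in size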
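Cytotoxicity counterscreen: after 24 h compound treatment of genome-edited SNCA-luciferase HEK-293 cells, live-cell protease substrate GF-AFC read by fluorescence after 30 min; activity scaled between DMSO (0%) and medium-only (-100%), curves Hill-fitted.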
SNCA expr inhib = Primary qHTS assay for inhibitors of alpha-synuclein gene (SNCA) expression; Potency, µM (doses to about 57.2 µM), for the others: top-dose activity change, negative = inhibition, actives largely listed as inhibitors; HEK-293 SNCA-luciferase knock-in, luminescence, 24 h; 140,000 tested, 0.17% active;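 further: potency means the concentration at half of the fitted maximal effect; plate controls were DMSO cells for no effect and cell-free wells for full effect; nearly all actives have a fitted effect of over 45% in size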
IP6K1 inh = Primary qHTS assay for small molecule inhibitors of Inositol hexaphosphate kinase 1 (IP6K1); IP6K1 kinase, ADP-Glo luminescence, 2 h; hits give low values; 140,000 tested, 0.81% active; Inositol hexakisphosphate kinase 1 (Homo sapiens), Q92551; activity change, % (series mostly up to about 58 µM); in the data active means activity change below about -25%; further: on the % scale 0 is the no-effect control and ±100 the full control effect
Target sequence (Q92551 whole entry, looked up): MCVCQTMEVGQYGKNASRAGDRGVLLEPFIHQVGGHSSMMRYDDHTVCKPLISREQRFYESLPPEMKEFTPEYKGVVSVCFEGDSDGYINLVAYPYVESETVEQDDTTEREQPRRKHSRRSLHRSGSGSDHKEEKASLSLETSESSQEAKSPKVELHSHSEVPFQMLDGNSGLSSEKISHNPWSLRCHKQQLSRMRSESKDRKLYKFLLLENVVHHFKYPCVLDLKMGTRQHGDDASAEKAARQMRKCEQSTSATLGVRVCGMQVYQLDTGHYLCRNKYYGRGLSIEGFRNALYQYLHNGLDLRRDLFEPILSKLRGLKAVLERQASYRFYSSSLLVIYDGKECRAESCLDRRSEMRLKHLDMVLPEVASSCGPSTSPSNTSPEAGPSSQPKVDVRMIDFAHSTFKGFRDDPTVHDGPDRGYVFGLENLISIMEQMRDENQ
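ADP-Glo luminescence measures ADP made by human IP6K1 during a 2 h RT reaction with ATP/IP6 (mix at 1.3 mM/130 uM); top library doses 57.5 and 19.1 uM final.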
KDM5B inh = Primary screen for KDM5B Histone Demethylases FDH-coupled qHTS; 220,000 tested, 2.6% active; Potency, µM (series often up to 57.7 µM), actives largely listed as inhibitors; AID 1347165, 2019; KDM5B demethylase, FDH-coupled NADH fluorescence (FDH is formaldehyde dehydrogenase); further: potency means the concentration at half of the fitted maximal effect; 0% is about no effect; nearly all actives have a fitted effect of over 70% in size
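Coupled FDH/NAD⁺ fluorescence readout. KDM5BΔAP 200 nM final; compound titration, 10 min RT preincubation; substrate mix 12.5 µM H3K4me3, 25 µM 2-OG, 50 µM Fe(II), 100 µM ascorbate, 0.25 mM NAD⁺, 0.25 U/mL FDH; ΔRFU over 30 min.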
Numbers without * were called inactive; i = inactive; ? = inconclusive; . = no result shown; ! = not confirmed by another sample; [ ] = dose if it differs, or a comment. Unless noted, the call rests on the fitted dose curve; in most records, active means well fitted curve in the direction sought with a large enough effect; inconclusive means small, poorly fitted or top-dose-only effect, or another doubt; inactive means no such curve, though single readings can be large; an effect the other way counts as inactive or inconclusive.

SMILES | SNCA viab count | SNCA expr inhib | IP6K1 inh | KDM5B inh
CC(=O)Nc1cccc(-c2ncc3c(n2)OCCN(Cc2ccc(F)cc2F)C3=O)c1 | -1%[87.6 µM] | -3%[87.6 µM] | 13 | 32µM*
O=C1CCN(CC(O)COc2ccccc2)c2ccc(F)cc2CN1C1CCCC1 (stereo unspecified) | . | . | 8 | .
CCc1noc(-c2ccn3c(CNC(=O)CCc4ccccc4)nnc3c2)n1 | 2% | -24% | -1 | 25µM*
O=C(NCCCN1CCCc2ccccc21)c1cccnc1N1CC2CC(C1)[C@H]1CCCC(=O)N1C2 (stereo partly specified) | -7% | -27% | 15 | 28µM*
Cc1nc2scc(CC(=O)NCc3ccco3)n2c(=O)c1-c1cc(C)n(-c2ccccc2F)n1 | -1% | 6% | -3 | 28µM*
COc1ccc(-c2ccc3nnc(CNC(=O)c4ccc(C#N)cc4)n3n2)cc1 | -7% | 1% | -10 | i
Cn1cccc1C(=O)N1CC(Oc2ccc(-c3nc(-c4ccccc4)no3)cc2)C1 | -7% | 18% | 8 | 28µM*
Cc1ccc(-c2cc3c(=O)n(CCNC(=O)c4cc(Cl)ccc4F)ccn3n2)c(C)c1 | 2% | 32% | -2 | ?
CCCc1nc(C)c2c(=O)[nH]c(-c3cc(S(=O)(=O)N4CCN(CC)CC4)ccc3OCC)nn12 | 27µM*! | ? | -13 | .
Cc1cc2cc(-c3c(C)noc3C)nc(Nc3cccc(F)c3)c2o1 | -19%[87.6 µM] | ? | 10 | ?
O=C(c1nc2cccnc2n(Cc2ccccc2)c1=O)N1CCC(c2ccccc2)CC1 | 10% | -15% | 9 | .
CCC(=O)N1CCc2c(sc3ncnc(NCc4ccccn4)c23)C1 | 8% | 37% | -8 | 28µM*
Cn1ncc2c(C(=O)NCCCNC(=O)OC(C)(C)C)cc(-c3ccccc3C(F)(F)F)nc21 | . | . | -1 | .
CCOc1ccc(-c2cc3c(=O)n(CCNC(=O)c4ccccc4OC)ccn3n2)cc1 | ? | ? | -2 | 32µM*
CCn1c(=O)c2ccnn2c2ccc(C(=O)NCCCOC(C)C)cc21 | 10% | 5% | 2 | 32µM*
Cc1ccc(CNC(=O)Cn2ccn3nc4c(c3c2=O)CCCCC4)cc1 | 7% | -16% | 31 | 5.6µM*
CN(C)C(=O)c1ccc2nccn2c1 | 2%[87.6 µM] | -16%[87.6 µM] | -8 | 126µM*
CC(C)CN1CCC[C@H]1c1nc(-c2ccnc(N3CCOCC3)c2)no1 | -11%[87.6 µM] | 1%[87.6 µM] | 0 | 32µM*
O=C(Nc1ccc(Cl)cc1)c1ccc(Cn2ccn3nc4c(c3c2=O)CCCC4)cc1 | -14% | 38% | 18 | i
Cc1nn(-c2ccccc2)c2c1C(C(C)C)N(C1CCN(C(=O)C(C)(C)C)C1)C2=O (stereo unspecified) | . | . | -6 | .
COc1ccc(Cl)cc1-c1ccc2c(n1)CN(CCOc1ccccc1)C(=O)CO2 | -5%[87.6 µM] | -4%[87.6 µM] | -12 | ?
O=C(NC[C@H]1Cn2c(-c3ccc4c(c3)OCO4)cnc2CO1)Nc1ccc(F)cc1 | -25%[87.6 µM] | -30%[87.6 µM] | -18 | 28µM*
C=CCO[C@@H]1CCN2C(=O)c3cc(-c4ccc(F)cc4F)ccc3NC(=O)[C@H]12 | -6%[87.6 µM] | -5%[87.6 µM] | -5 | ?
CC(C)c1nc2c(c(-c3ccc(Cl)cc3)n1)CCN(CC1CCCCC1)CC2 | 3% | ? | -4 | 35µM*
Cc1ccc(CSc2ncc(Cl)c(C(=O)Oc3ccccc3F)n2)cc1 | 9% | -5% | -24 | ?
SMILES | SNCA viab count | SNCA expr inhib | IP6K1 inh | KDM5B inh
CN(c1ccccc1)c1cc(=O)c2ccnc(NCC3CCOCC3)c2o1 | -9%[87.6 µM] | -7%[87.6 µM] | -22 | i
Cc1cc(C(=O)NC2CCN(c3ccnc4ccnn34)CC2)ccc1Cl | -15% | 11% | 10 | .
CC(C)CN1CCN(C(=O)CCC[C@H]2NC[C@@H]3C[C@H]2CN(Cc2ccccc2)C3)CC1 | -23% | -19% | -13 | 6.3µM*
COc1ccc(-c2cc3c(ccn3C(C)C)c(C(=O)NCc3c(C)cc(C)[nH]c3=O)n2)cc1 | -3% | -1% | 7 | 25µM*
Cc1ccccc1-c1nccc2c(=O)cc(N3CCOCC3)oc12 | 6%[87.6 µM] | -3%[87.6 µM] | -5 | 35µM*
CCCNC(=O)NC[C@@H]1C=C(C)[C@H](Cc2nc3ccc(OC)cc3[nH]2)C[C@H]1C(C)C | 28µM* | ? | -3 | ?
COCC1CN(Cc2ccccc2)C(=O)c2ccc(C)nc2O1 (stereo unspecified) | . | . | -8 | .
N#Cc1ccc(N2C[C@@H]3OCC(=O)N(CC4CCCCC4)[C@@H]3C2)nc1 | -13%[87.6 µM] | 1%[87.6 µM] | -7 | 35µM*
CC(=O)N(C)C1(c2ccccc2)CCN(CCC[C@]2(c3ccc(Cl)c(Cl)c3)CCCN(C(=O)c3ccccc3)C2)CC1 | 2.2µM*! | 1.7µM* | -2 | .
O=c1n(-c2ccc([N+](=O)[O-])cc2)nc2n1CCN(CC1CC1)C2 | -30%[87.6 µM] | 144%[87.6 µM] | 9 | ?
COc1ccc(C(=O)N2CCC3(C2)C(=O)N(Cc2ccccc2)c2ccccc23)cc1 (stereo unspecified) | 11µM* | ? | -7 | i
COc1ccc(F)cc1-c1ccc(CN2CCC(N[S+](=O)([O-])c3c(C)noc3C)C2)cc1 (stereo unspecified) | . | . | 21 | .
CCn1c2c(c(=O)n1-c1ccccc1)CCN(C(=O)CCc1cccnc1)C2 | -6%[87.6 µM] | 2%[87.6 µM] | 12 | i
CC(C)NC(=O)C1CCCN(Cc2cccc(-c3cccs3)c2)C1 (stereo unspecified) | . | . | 8 | .
COc1ccc(Nc2nccc3c(=O)cc(N4CCOCC4)oc23)cn1 | ? | ? | -4 | 32µM*
c1cncc(-c2cc(-c3ccc4cn[nH]c4c3)cn3cncc23)c1 | -9%[87.6 µM] | ? | 1 | 35µM*
O=C(Nc1cccnc1)c1cnc2c(c1)N(Cc1ccccc1)CCC2 | 2%[87.6 µM] | -2%[87.6 µM] | -5 | 35µM*
COCCNC(=O)c1ccc2c(c1)N(C)C(CC(=O)N1CCC(C)CC1)CO2 (stereo unspecified) | -11% | -6% | 0 | 20µM*

Assay outcomes: PubChem, National Center for Advancing Translational Sciences (NCATS)
